Shown are actives, neighbours in structure and some others; about 5.7% of the full set was active somewhere.
TGFb SMAD3 inh: qHTS for Inhibitors of TGF-b | HepG2 CAGA-GFP TGF-b/SMAD3 reporter, GFP fluorescence, 18 h; TGF-beta stimulated, 500 pg/mL final | Potency, µM (top dose mostly 46.1 µM), inactives show at the highest dose activity, negative = inhibition, most hits filed as inhibitors | 410,000 compounds, 1.2% hits | AID 588855, 2011; also: potency is read from the fitted curve at half-maximal effect; % is scaled to controls: 0 for no effect and ±100 for the full control effect; nearly all actives have a fitted effect of over 65% in size
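TGF-beta reporter screen: HEPG2 CAGA-GFP, 1% FBS, 500 pg/mL TGF-beta final, 18 h; per-cell GFP summed per well; curves fitted and categorized by class.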
HepG2 tox: qHTS for Inhibitors of TGF-b: Cytotox Counterscreen. Potency, µM (doses to about 46.1 µM), without a hit: top-dose activity change, negative = cytotoxicity, hits mostly cytotoxic. 410,000 compounds, 0.76% hits. AID 588856, 2011. HepG2 CAGA-GFP viability, ATP luminescence, 18 h; also: potency is read from the fitted curve at half-maximal effect
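HepG2 CAGA-GFP cells (1000/well, DMEM with 1% FBS) received compound, then TGF-beta at 500 pg/mL final, and were incubated 18 hours at 37 degrees C. Viability was read by CellTiter-Glo luminescence. Media-only wells were set as complete cell-killing and DMSO as no toxicity.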
ATXN2 expr inh: Primary qHTS for Inhibitors of ATXN expression; HEK-293 ATXN2-luciferase reporter, luminescence, 24 h; Potency, µM (highest dose often 57 µM), for inactives: at the top dose activity change, negative = inhibition, usual class: inhibitors; 360,000 compounds, 0.72% hits; AID 1745845, 2022; also: potency is read from the fitted curve at half-maximal effect; % is scaled to controls: 0 for no effect and ±100 for the full control effect; nearly all actives have a fitted effect of over 55% in size
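qHTS (up to 57 uM final) was run with 24 h compound exposure of reporter cells at 37 °C. Each well was multiplexed: SteadyGlo luminescence measured ATXN2-luciferase expression after a fluorogenic Gly-Phe-AFC viability readout (25 uM final).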
S2 tox: Viability Counterscreen for Primary qHTS for Inhibitors of ATXN expression; S2 cells (HEK-293 line with an ATXN2-luciferase reporter) viability, CellTiter-Fluor protease fluorescence, 24 h; Potency, µM (highest dose often 56.7 µM), hits mostly cytotoxic; 400,000 compounds, 0.49% hits; also: potency is read from the fitted curve at half-maximal effect; nearly all actives have a fitted effect of over 40% in size
IL-1B inflam inh: qHTS for Inhibitors of Inflammasome Signaling: IL-1-beta AlphaLISA Primary Screen; 360,000 compounds, 4.7% hits; activity change, % at 57.5 µM; THP-1 LPS/ATP IL-1B secretion, AlphaLISA, 16 h; hits give low values; in the data active = activity change below about -50%; inconclusive = mostly about -30% to -49%; also: % is scaled to controls: 0 for no effect and ±100 for the full control effect
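THP-1 cells pretreated 1 hr with compounds (up to 57.5 uM final), then stimulated with LPS (250 ng/mL final) plus ATP (1.25 mM final); secreted IL-1B measured by AlphaLISA after 16 hr, decreased signal indicating inhibition.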
Numbers without * were called inactive; i = inactive; ? = inconclusive; · = no result given; [ ] = dose if it differs, or a comment. Unless noted, calls follow the shape of the dose curve; as a rule, active = well fitted curve in the direction sought with a large enough effect; inconclusive = small, poorly fitted or top-dose-only effect, or another doubt; inactive = no such curve, though single readings can be large; an effect the other way counts as inactive or inconclusive.

SMILES	TGFb SMAD3 inh	HepG2 tox	ATXN2 expr inh	S2 tox	IL-1B inflam inh
O=C(NCC1CCN(Cc2cccc(Cl)c2)CC1)Nc1ccccc1Cl	0%	-31%	-22%	i	-83*
O=C(C[C@@H]1C[C@H]2c3cc(NC(=O)C4CCC4)ccc3O[C@H]2[C@@H](CO)O1)NCc1ccc(-c2ccccc2)cc1	?	16µM*	?	?	5
COC(=O)c1ccc(-c2ccc(/C=N/NC(=O)Cc3nnc(N)s3)o2)cc1	0%	-8%	59%	i	-86*
Cc1cc2n(n1)CCC(=O)N2Cc1ccc(C(=O)Nc2ccc(F)cc2F)cc1	-23%	-27%	·	·	·
CCOc1ccc(CNC(=O)CSc2c3c(nc4cc(Cl)ccc24)CCCC3)cc1	-21%	-33%	·	·	·
CCc1nnc(N/N=C/c2cccs2)n1N	13µM*	-98%	-9%	i	0
CCC(C(=O)N1CCN(c2cc(Cl)ccc2C)CC1)n1nc(C)n2c(cc3occc32)c1=O (centres undefined)	?	-29%	?	?	·
COc1ccc(NC(=O)CSc2nc3ccccc3c(=O)n2CCCN2CCC(C)CC2)c(OC)c1	-5%	-7%	10%	i	-62*
NC(Cc1ccc(Cl)cc1)c1csc(NC(=O)Nc2ccccc2-c2ccccc2)n1 (centres undefined)	?	-101%	?	i	?
Cc1cc(Br)c2c(c1)/C(=C/C(=O)c1cccs1)C(=O)N2	?	-18%	?	?	-109*
CCOC(=O)c1cnn(-c2cccc(Cl)c2)c1C1CCN(C(=O)OC(C)(C)C)CC1	1%	4%	1%	i	·
C=CCOc1ccc(CNc2ccc3[nH]c(=O)[nH]c3c2)cc1OC	13%	9%	?	i	9
O=C(/C=C/c1ccc(Cl)cc1)Nc1ccc(N2CCCCC2)cc1	17%	8%	18%	i	20
Cc1ccc(NC(=O)CSc2ncnc3ccccc23)cc1S(=O)(=O)N1CCCCC1	?	-20%	?	?	-95*
Cc1c(Cn2c(C)nc3c(C(=O)O)cc(N4CCOCC4)cc32)cccc1C(F)(F)F	·	·	-5%	·	·
COc1ccc(Nc2nc(N)c([N+](=O)[O-])c(NCCO)n2)cc1	?	-35%	-19%	i	·
O=C(Nc1cccc([N+](=O)[O-])c1)NC1CCCCCCC1	0%	-33%	29%	i	-93*
CC1=C(C(=O)Nc2ccccc2C)C(c2ccccn2)n2nc(SCc3ccccc3F)nc2N1 (centres undefined)	?	7%	·	·	·
CC(=O)Nc1ccc(/C=C(\C#N)C(=O)NC2CCCCC2)cc1	11%	10%	1%	i	-86*
COc1cc(/C=C2/C(=O)CNC2=O)ccc1O	2%	9%	7%	i	26
CCC(=C(c1ccc(OC)cc1)c1ccc(OC)cc1)c1cn(CC(O)CN2CCN(C)CC2)c2ccccc12 (centres undefined)	?	13µM*	?	·	-106*
CC(=O)N(Cc1cccs1)Cc1cc2cc(C)c(C)cc2nc1Cl	0%	-23%	-7%[11.3 µM]	i	-53*
CCCS(=O)(=O)c1nnnn1-c1cccc(OC)c1	?	18µM*	?	·	-67*
CCC(O)CNC(=O)c1cnn(-c2ncc3c(n2)-c2ccccc2CCC3)c1C1CC1 (centres undefined)	·	·	·	i	·
Cc1oc(-c2ccc(Cl)cc2)nc1CN1CCC(C(=O)N2CCN(Cc3ccccc3)CC2)CC1	-23%	-25%	?	?	-60*
SMILES	TGFb SMAD3 inh	HepG2 tox	ATXN2 expr inh	S2 tox	IL-1B inflam inh
Cc1cn2c(=O)cc(COC(=O)c3cccc(NC(=O)COc4ccccc4Cl)c3)nc2s1	14%	2%	·	·	·
CCOc1ccc(NC(=O)NC23CC4CC(CC(C4)C2)C3)cc1	-12%	-15%	0%	i	-67*
CC(C)CC(=O)NC(c1ccccc1Cl)c1c(O)ccc2ccccc12 (centres undefined)	?	-6%	?	?	-68*
Cc1ccccc1NS(=O)(=O)c1ccc2[nH]cc(C(=O)NC3CCCCC3)c(=O)c2c1	?	-48%	·	·	·
CC(C)(C)c1ccc(Oc2ccc(NC(=O)c3ccco3)cn2)cc1	11µM*	-60%	·	?	-12
Cc1ccc(-n2ncc(C(=O)NCCN3CCN(C)CC3)c2C2CCN(C(=O)OC(C)(C)C)CC2)c(C)c1	-5%	-26%	-22%	i	·
CCOC(=O)CNS(=O)(=O)c1cc(-c2nnc(Nc3cccc(O)c3)c3ccccc23)ccc1C	0%	11µM*	·	·	·
O=C(/C=C/c1ccco1)Nc1ccc2nc3n(c(=O)c2c1)CCCC3	-21%	-21%	12%	·	-51*
Cc1cc(NC(=S)NC(=O)/C=C/c2ccc(S(=O)(=O)N3CCOCC3)cc2)ccc1Br	-10%	-10%	?	?	-88*
O=S(=O)(c1ccc(Cl)cc1)c1nc(-c2cccs2)oc1SCc1ccccc1F	-12%	-17%	0%	i	·
O=C(NCCCN1CCOCC1)c1cc(-c2ccco2)nc2ccccc12	-20%	-3%	-10%	i	13
O=C(c1ccc2c(c1)OCO2)N(Cc1cccs1)C1(C(=O)NC2CCCCC2)CCCCC1	?	2%	?	i	-55*
COc1ccc(-c2c(C)nc(N)nc2-c2ccc(OCc3ccc(C)cc3)cc2O)cc1OC	?	-3%	-4%	i	63
O=C(CO)[C@@H](O)[C@H](O)[C@H](O)CO	·	·	·	i	·
O=C1C=CC(=O)N1CCCCCCCCCCN1C(=O)C=CC1=O	13µM*	-28%	10µM*	8.9µM*	-87*
CC[N+](C)(C)c1ccc(/C=C/c2ccnc3ccccc23)cc1	11µM*	-74%	·	·	·
CC(C)CC(=O)NCCNC(=O)c1cc(OCC(F)(F)F)ccc1OCC(F)(F)F	-5%	-4%	1%	i	-14
COc1ccc(C2c3ccc4ccccc4c3Oc3ncn(CCCN(C)C)c(=N)c32)cc1 (centres undefined)	?	-169%	?	?	-95*
CCOC(=O)CNC(=O)C1Cc2ccccc2CN1S(=O)(=O)c1cccs1 (centres undefined)	-7%	3%	-5%	i	-5
OC1(c2ccc(F)cc2)CN(c2ccccc2)C2=[N+]1CCS2 (centres undefined)	-29%	-40%	-9%	i	-51*

Screening results from PubChem BioAssay.
